Experimental findings from PubChem BioAssay AID463173 (ICCB-Longwood Screening Facility, Harvard Medical School, 2010) are described below.

Among all 52,000 compounds or so, about 1,700 (3.3%) were called active. Many of the other results were omitted from the sample, so actives are more common in it than they were. Unmarked numbers belong to inactive results. Cut-off read from the data, not from the text of the source: active = survival mostly below about 52% (no sharp cut-off); inactive = mostly above about 56%.

For the assay, the system named is Wild type. Description: growth inhibition of S. aureus wild type versus tarO mutant, primary screen, teichoic acid synthesis inhibitors, RN4220, OD600 (AID 463173). The settings on record: S. aureus RN4220 wild type/DeltatarO growth, OD600, 18 h, hits give low values, screened at 18.75 µg/mL (by protocol).
For the compound `CC(C)Sc1ncc(Cl)c(C(=O)Nc2ccc(S(=O)(=O)N(C)c3ccccc3)cc2)n1`, the survival is 78%.
On to `O=C(c1ccco1)n1nc(-c2ccc(Cl)cc2)nc1NCc1ccc(F)cc1`, for which the survival is 70%.
With `CCOC(=O)c1cnc2ccc(OC)cc2c1NCCc1ccc(OC)c(OC)c1` the figure was 78%; with `COc1ccccc1C(=O)NCCn1cc(SCc2ccc(C)cc2)c2ccccc21`, 3% (active).
For `Cc1cc(Br)ccc1NC(=O)CSc1c2c(nc3ccccc13)CCC2` the value was 75%; for `CCc1nnc2c3ccccc3nc(Nc3cc(C)cc(C)c3)n12`, 37%; for `CCn1nnc2cc(C(=O)Nc3cccc(Cl)c3)ccc21`, 87%.
For `COc1ccc(CCNc2nc(-c3ccccc3OC)cc(C(F)(F)F)n2)cc1OC` the value was -8% (active); for `COc1ccc(OC)c(-c2nc3c(C#N)c[nH]n3c2NC2CCCCC2)c1`, 102%; for `Cc1cccc(Nc2nnc(-c3ccc(C)c(S(=O)(=O)N4CCN(C)CC4)c3)c3ccccc23)c1`, 147%.
For the compound `CCCCN1CC(c2nc3ccccc3n2CCCCOc2cccc(C)c2C)CC1=O` (stereo not drawn), the survival is -13% (active).
Take `Cc1ccc(Cl)cc1N1CCN(C(=O)C2CCN(Cc3nc(-c4ccc(Cl)cc4)oc3C)CC2)CC1`: the survival was -4% (active).
As to `COC(=O)c1ccc(Cl)cc1NC(=O)N(Cc1ccc(OC)cc1)C1CCN(C(C)=O)CC1`, the survival is -6% (active).
With `Cc1ccc(NC(=O)CCC(=O)N2Cc3ccccc3Oc3ncccc32)cc1F` the figure was 82%; with `Cc1ccc2c(c1)C(=O)C(=O)N2Cc1ccc(OCCC(C)C)cc1`, 79%; with `Cc1ccc2onc(CC(=O)Nc3ccc(C(C)C)cc3)c2c1`, 85%.
For the compound `Cc1cccc(-n2c(=O)c3c(c4cc(C)ccc4n3C)n(Cc3ccccc3F)c2=O)c1`, the survival is 153%.
With `Cc1ccc(SCc2nc(-c3ccc(C(=O)Nc4cc(C)ccc4C)cc3)oc2C)cc1` the figure was 129%; with `O=C(Nc1cccc(F)c1)c1ccc2oc(=O)n(Cc3ccccc3)c2c1`, 81%.
Take `O=C(Nc1ccccc1)C1CCCN1C1CCCCC1` (stereo not drawn): the survival is 108%.
Turning to `Cc1ccc(C2C(C(=O)/C=C/c3ccccc3)=C(O)C(=O)N2CCO)cc1` (stereo not drawn), the survival is 99%.
For the compound `CCCOc1ccc(NC(=O)CC2C(=O)N(c3ccc(C)cc3)C(=O)N2C(C)C)cc1` (stereo not drawn), the survival was 133%.
For `CCCc1cc(=O)oc2cc(C)c3c(-c4ccccc4)c(C)oc3c12` the value was 0% (active); for `CCc1ccc(CNC(=O)c2ccc(-c3nc(CSc4ccc(C)cc4)c(C)o3)cc2)cc1`, 63%; for `Cc1ccc(N(C)S(=O)(=O)c2c(-c3ccccc3)csc2C(=O)O)cc1`, 61%.
`O=C(NCCc1ccc(Cl)cc1)c1ccc(CS(=O)(=O)Cc2ccccc2F)o1`: the survival was -3% (active).
`COc1ccc(NC(=O)CSc2ncc3c(n2)-c2cc(Cl)ccc2N(Cc2ccccc2F)S3(=O)=O)cc1`: the survival is 65%.
With `Cc1ccc2oc3c(c(=O)c2c1)C(c1cccc(O)c1)N(Cc1ccccc1Cl)C3=O` (stereo not drawn) the figure was 82%; with `COC(=O)C(C)n1nnc2sc(-c3ccccc3)cc2c1=O` (stereo not drawn), 88%.
On to `CCc1ccc(-c2nc(CSCC(=O)NCc3ccc(C)cc3)c(C)o2)cc1`, for which the survival was 0% (active).
`COc1ccc(C(=O)NCC(c2ccc3c(c2)OCO3)N2CCN(c3ccccc3F)CC2)cc1` (stereo not drawn): the survival was 77%.
For `COc1ccccc1CNC(=O)Cn1ncc2c3ccccc3n(Cc3ccccc3C)c2c1=O` the value was 85%; for `Cc1cn(C)c(CC(=O)NCc2ccc(Cl)cc2)c1C(=O)O`, 66%; for `O=C(CSc1nc2ccccc2c(=O)n1Cc1ccco1)Nc1ccccc1`, 106%.
Consider `CC1(C(=O)O)CCC(C(=O)N2CCCCC2)C1(C)C` (stereo not drawn), for which the survival is 106%.
`Cn1c(SCC(=O)c2ccc(F)cc2)nnc1-c1ccccc1Br`: the survival was 74%.
`O=C(CSc1nc2cc(C(=O)NC3CCCC3)ccc2c(=O)n1CC1CCCO1)c1cccc(Cl)c1` (stereo not drawn): the survival was -3% (active).
Consider `C=Cc1ccc(Cn2c(=O)cc(C)c3c(C)nn(-c4ccccc4)c32)cc1`, for which the survival is -1% (active).
For `CCOC(=O)c1noc2nc(C)n(CC(=O)Nc3ccccc3F)c(=O)c12` the value was 124%; for `CC(C)CC(=O)Nc1ccc(C(=O)OCc2cc(=O)n3nc(C4CCCCC4)sc3n2)cc1`, 47%.
For `CCc1cccc(NC(=O)CSc2ncc3c(n2)-c2ccccc2N(CC)S3(=O)=O)c1` the value was 95%; for `Nc1ncc(S(=O)(=O)Nc2ccc(F)cc2F)cn1`, 82%; for `CCc1ccccc1NC(=O)CC1NCCNC1=O` (stereo not drawn), 87%.
As to `COc1ccc(NC(=O)CSc2nc3ccccc3n2CC(=O)NCc2ccc(F)cc2)cc1`, the survival is -6% (active).
`Fc1ccc(Nc2ncnc3onc(-c4cccc(Cl)c4)c23)c(F)c1`: the survival is 79%.
With `CCN1C(=O)C(C2SC(=S)N(CC)C2=O)SC1=S` (stereo not drawn) the figure was 98%.
On to `CCOc1ccc(S(=O)(=O)N(CC(=O)NCc2ccccc2OC)c2ccccc2)cc1`, for which the survival was 58%.
For `CC(C)(C)c1ccc(C(=O)Nc2c(C(=O)c3ccc(F)cc3)oc3ccccc23)cc1` the value was 73%; for `CC(=O)N1CCc2cc(S(=O)(=O)NC(Cc3ccccc3)C(=O)Nc3ccc(C)cc3C)ccc21` (stereo not drawn), 74%.
Take `COc1ccc(-c2cc(C(F)(F)F)nc(SCC(=O)N(C)Cc3ccccc3)n2)cc1`: the survival was -1% (active).
Consider `COc1ccc(Cn2ccc3nc(C)c(C(=O)Nc4ccc(OC)cc4OC)cc3c2=O)cc1`, for which the survival is 0% (active).
`COc1ccc(N2CCN(C(=O)c3cc(-c4ccc(C)c(F)c4)on3)CC2)cc1`: the survival is 106%.
Turning to `CC(=O)N1CCc2c(sc3c2c(=O)n(CCc2ccccc2)c(=O)n3Cc2ccc(Cl)cc2)C1`, the survival is 65%.
For `CC(=O)Nc1ccc(NC(=O)CCNS(=O)(=O)c2cccc3nsnc23)cc1` the value was 89%; for `O=C1NCN(c2ccccc2)C12CCN(c1nnnn1-c1ccccc1)CC2`, 102%; for `O=C(Cn1c(C(=O)NC2CCCCC2)cc2sccc21)c1ccccc1`, 136%.
With `COc1ccc(-c2nc3nc(C)cc(N4CCN(c5cccc(C(F)(F)F)c5)CC4)n3n2)cc1` the figure was 88%.
As for `CC(C)c1ccc(NC(=O)C2CCCN(S(=O)(=O)c3cccc4nsnc34)C2)cc1` (stereo not drawn), the survival was 70%.
For `COC(=O)C1=C(C)N(c2ccc(N(C)C)cc2)C(C)=C(C(=O)OC)C1c1ccccc1` the value was 101%; for `CCN(CC)S(=O)(=O)c1ccc2c(c1)N(CC(=O)Nc1cccc(C)c1C)C(=O)C1CCCN21` (stereo not drawn), -4% (active).
For `CCOc1ccccc1N1CC(c2nc3ccccc3n2CCCOc2ccccc2)CC1=O` (stereo not drawn) the value was 58%.
With `CCOC(=O)c1c(NC(=O)CS(=O)(=O)c2ccc(C)cc2)sc2c1CCCCC2` the figure was 87%.
Take `CC(C)CCNC(=O)Cn1cc(S(=O)(=O)Cc2ccc(F)cc2)c2ccccc21`: the survival is 91%.
